# Bioassay records as filed in PubChem BioAssay.
# Tau fluor cs = counter-screen for tau fibril formation inhibitors. tau K18 P301L Alexa594 fluorescence, heparin fibrillization. Potency, µM (series often up to 57.7 µM), inactives show top-dose activity change, negative = decrease. 0.93% of 280,000 active; also: nearly all actives have a fitted effect of over 55% in size
#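 Human tau K18 P301L (15 uM unlabeled, 0.24 uM Alexa 594-labeled) in 100 mM sodium acetate pH 7 with 20 uM heparin, 6 hr at 37 C. ThT 30 uM added, 1 hr ambient; Alexa 594 FP and total fluorescence read at 555/632 nm.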
# Sfp PPTase inh = Sfp phosphopantetheinyl transferase inhibition | Q9F4F7 | Biochemical Sfp PPTase activity, qHTS | Potency, µM, without a hit: largest response in the series, negative = inhibition, most hits filed as inhibitors | 3.5% of 310,000 active | AID 1490;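 also: the enzyme is Sfp with the accession as filed and its product quenches rhodamine fluorescence; 0% = enzyme reaction without inhibitor and -100% = no enzyme wells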
#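 Compounds were incubated with enzyme (final 15 nM) for 15 min at room temperature before substrate addition started the reaction. Fluorescence at 525 nm excitation, 598 nm emission was recorded immediately and after 30 minutes.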
# VDR inhibitor = blocks the human vitamin D receptor | VDR-SRC2-3 peptide fluorescence polarization, 2 h | Potency, µM, inactives show max response, negative = inhibition, hits mostly inhibitors | 0.93% of 400,000 active | AID 504847
#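 Fluorescence polarization assay measuring small-molecule disruption of VDR binding to the coregulator peptide SRC2-3. Compounds were pin-transferred (23 nl) into the reagent mix and incubated 2 h at room temperature before reading.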
# Tau fibril ThT = blocks human tau fibril formation measured by thioflavin T. 2.1% of 270,000 active. recombinant tau K18 P301L (four-repeat tau fragment), heparin-induced fibrillization, ThT fluorescence. Potency, µM (doses to about 57.4 µM), for inactives: top-dose activity, negative = inhibition, hits mostly inhibitors. P10636; also: nearly all actives have a fitted effect of over 55% in size
# Target sequence (P10636 561-689 P618L limits assumed): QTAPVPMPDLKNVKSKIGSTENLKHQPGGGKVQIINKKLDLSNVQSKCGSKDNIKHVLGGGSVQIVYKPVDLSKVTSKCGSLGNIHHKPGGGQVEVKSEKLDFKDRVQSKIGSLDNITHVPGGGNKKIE
#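 Heparin-induced (20 uM) aggregation of recombinant human K18 P301L tau, 15 uM unlabeled with 0.24 uM labeled, pH 7 acetate buffer, 6 hr at 37 C with compound. Fibrils quantified by 30 uM ThT fluorescence after 1 hr ambient incubation.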
# Tau fibril FP = inhibitors of human tau fibril formation | 0.39% of 280,000 active | Potency, µM (doses to about 57.7 µM), inactives show top-dose activity, negative = inhibition, actives largely listed as inhibitors | P10636 | AID 1468 | K18 P301L tau heparin fibrillization, Alexa594 FP, 6 h; also: nearly all actives have a fitted effect of over 55% in size
#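 Human K18 P301L fragment (15 uM unlabeled plus 0.24 uM Alexa 594-labeled) in 100 mM sodium acetate pH 7 with compound, aggregation induced by 20 uM heparin for 6 hr at 37 C. ThT (30 uM) added for 1 hr, then Alexa 594 FP read.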
# PLK1 PBD block = PLK1 (human) polo-box domain binding inhibition. P53350. Plk1 PBD binding of FITC phosphopeptide, fluorescence polarization. Potency, µM, for inactives: max response, negative = inhibition, most hits filed as inhibitors. 2.8% of 360,000 active; also: series mostly up to about 57 µM; nearly all actives have a fitted effect of over 65% in size
# Target sequence (P53350 whole entry, looked up, the tested form may be a part): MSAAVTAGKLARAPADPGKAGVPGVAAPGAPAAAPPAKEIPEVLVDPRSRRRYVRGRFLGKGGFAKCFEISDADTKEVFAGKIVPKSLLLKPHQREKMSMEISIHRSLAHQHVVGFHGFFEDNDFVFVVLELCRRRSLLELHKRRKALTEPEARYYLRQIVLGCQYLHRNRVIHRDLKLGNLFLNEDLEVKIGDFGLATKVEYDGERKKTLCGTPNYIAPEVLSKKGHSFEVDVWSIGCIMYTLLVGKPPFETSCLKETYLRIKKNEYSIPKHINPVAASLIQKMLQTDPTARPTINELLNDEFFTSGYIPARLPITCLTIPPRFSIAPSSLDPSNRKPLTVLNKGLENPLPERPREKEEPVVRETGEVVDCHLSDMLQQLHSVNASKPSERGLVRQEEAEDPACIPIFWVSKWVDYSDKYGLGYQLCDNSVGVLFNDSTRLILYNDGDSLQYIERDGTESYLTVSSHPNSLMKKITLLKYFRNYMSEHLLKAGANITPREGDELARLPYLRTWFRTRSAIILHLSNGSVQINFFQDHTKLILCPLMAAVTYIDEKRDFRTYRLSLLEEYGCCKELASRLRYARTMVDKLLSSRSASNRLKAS
# * = called active by the depositor; ? = inconclusive; nt = not tested or not shown; ! = not active in a repeat; [ ] = another dose, or the depositor's remark. Sampled rows, rich in hits. Any-hit rate of the full collection: about 6%. Calls follow the shape of the dose curve; as a rule, active = well fitted curve in the direction sought with a large enough effect; inconclusive = small, poorly fitted or top-dose-only effect, or another doubt; inactive = no such curve, though single readings can be large; an effect the other way counts as inactive or inconclusive. Unless noted, % is scaled to controls: 0 for no effect and ±100 for the full control effect; potency is read from the fitted curve at half-maximal effect.
SMILES,Tau fluor cs,Sfp PPTase inh,VDR inhibitor,Tau fibril ThT,Tau fibril FP,PLK1 PBD block
CCN1C(=O)c2ccccc2Sc2ccc(NC(=O)Nc3cccc([N+](=O)[O-])c3C)cc21,?,nt,7%,1%,16µM*,nt
O=C(Nc1cccnc1)OCc1ccccc1,nt,11%,-13%,nt,nt,-6%
NCCCCCCNS(=O)(=O)c1cccc2c(Cl)cccc12,-18%,63µM*!,2%,-12%,2%,-5%
O=C(Oc1cccnc1)c1ccc([N+](=O)[O-])cc1,8.9µM*[quencher],-4%,3%,?,12%,?
Cc1cccc(NC(=S)NNC(=S)NCc2ccccc2)c1,-20%,79µM*,89µM*,-17%,1%,-27%
O=C1CC(N2CCN(c3ccc(O)cc3)CC2)C(=O)N1c1ccc2c(c1)OCO2 (centres undefined),-13%,40µM*,4%,?,-14%,-9%
COc1ccc(CCNc2nc(C)c(C(C)=O)s2)cc1OC,nt,16µM*,40µM*,nt,nt,4.7µM*
CCCCn1c2nc3ccccc3nc2c2c(=O)n(CCC)cnc21,-5%,16%,1%,-14%,-3%,-11%
O=C1S/C(=C\c2ccc(N3CCOCC3)o2)C(=O)N1Cc1ccc(F)cc1,-4%,2µM*,?,-16%,-3%,36%
O=C(COC(=O)C12CC3CC(CC(Br)(C3)C1)C2)Nc1c(F)cccc1F,nt,nt,-6%,nt,nt,1%
COc1ccc(N(CC(=O)Nc2cc(C)ccc2C)S(=O)(=O)c2ccccc2[N+](=O)[O-])c(OC)c1,-22%,-23%,-11%,-14%,-8%,12µM*
CC(=O)NCCNC(=O)CCCn1c(=O)[nH]c2ccsc2c1=O,-14%,nt,6%,-5%,?,nt
C=C1CCC[C@]2(C)C[C@H]3OC(=O)[C@H](CNCCc4ccccc4OC)C3CC12 (some centres undefined),-1%,56µM*,-15%,-2%,0%,nt
CC(C)c1cccc(C(C)C)c1NC(=O)c1ccc(-c2cc(Cl)ccc2Cl)o1,nt,nt,nt,nt,nt,-1%
Cc1sc2ncn(CC(=O)N3CCN(c4ccccc4F)CC3)c(=O)c2c1S(=O)(=O)N1CCC(C)CC1,-25%,nt,7%,-12%,?,nt
CC(NS(=O)(=O)c1cccc(Cl)c1F)[C@H](O)c1ccccc1 (some centres undefined),nt,nt,nt,nt,nt,-1%
CCOC(=O)c1ccc2c(c1)n(CC)c(/C=C/N(C)c1ccccc1)[n+]2CC,10%,14%,-6%,-6%,-1%,?
C/C(=N\N=C1\NC(=O)CC(C(=O)O)S1)c1ccc(F)cc1 (centres undefined),4%,-10%,-14%,0%,12%,-5%
CC1(C)Cc2nc3sc(C(=O)NCCCO)c(N)c3cc2CO1,-12%,79µM*,-10%,-13%,3%,-23%
S=c1[nH]nc(-c2cc(-c3ccco3)[nH]n2)n1-c1ccccc1,-6%,89µM*,-4%,-5%,0%,-17%
COc1cccc(CNC(=O)c2ccc(NC(=O)N3CCCCc4ccccc43)cc2)c1,-3%,nt,-2%,1%,-8%,nt
COc1ccc(/C=N\Nc2ccccc2[N+](=O)[O-])c(C(=O)O)c1OC,-17%,12%,-6%,?,8%,-15%
CCN(CC)S(=O)(=O)c1cccc(-c2n[nH]c(=S)n2/N=C/c2ccc(Br)cc2)c1,?,-24%,-24%,-9%,?,21µM*
COc1cc(CN2CCNC(=O)C2CC(=O)N(C)CCC2CCOCC2)cc(OC)c1 (centres undefined),nt,9%,?,nt,nt,27µM*
COC(=O)CCCC1=CC2=CC(=O)C(C)(OC(=O)c3cccs3)C(=O)C2=CN1c1ccc(OC)cc1 (centres undefined),-10%[11.6 µM],-3%,-12%,10µM*,?,-19%
SMILES,Tau fluor cs,Sfp PPTase inh,VDR inhibitor,Tau fibril ThT,Tau fibril FP,PLK1 PBD block
COc1ccc(NC(=S)NNC(=O)COc2ccc(Cl)cc2Cl)cc1,4%,-10%,-14%,6%,-4%,-27%
CC(CCc1ccco1)NC(=O)Cn1ncc2c1-c1ccccc1OC2 (centres undefined),-2%,50µM*,-12%,-12%,-4%,-10%
COc1ccc(OC)c(C2Nc3ccccc3NC3=C2C(=O)CC(C)(C)C3)c1 (centres undefined),nt,11%,-4%,nt,nt,-3%
NC(=O)NC(=O)CC1S/C(=N/N=C2/NC(=O)CS2)NC1=O (centres undefined),6%,-29%,-29%,-7%,-4%,-1%
CNc1ccc(/C=C2\CSc3ccccc3C2=O)cc1[N+](=O)[O-],14%,-12%,?,2.5µM*,-1%,-5%
O=C(CSC1=N/C(=C/c2ccco2)C(=O)N1c1ccc(OC(F)F)cc1)NC1CCS(=O)(=O)C1 (centres undefined),-25%,-18%,-19%,28µM*,?,-15%
CC(C)OC(C)C,nt,8%,-12%,nt,nt,nt
CC(=O)Nc1ccc(SCC(=O)Nc2oc(C)c3c(C)n[nH]c(=O)c23)cc1,nt,nt,-11%,nt,nt,19µM*
Cc1ccc(C(=O)NCC(=O)OCC(=O)/C=C2\N(C)c3ccccc3C2(C)C)cc1C,-3%,-5%,?,?,12%,30µM*
COc1ccc(C2C=C(Nc3ccccc3)C(=O)N2c2ccccc2)cc1OC (centres undefined),-25%,?,-7%,13µM*,?,6%
Cc1cccc(NC(=O)CSc2nnc(NC(=O)CN3CCCCC3)s2)c1,0%,-19%,nt,-1%,-1%,nt
Cc1cc(NS(=O)(=O)c2ccc(NC(NC(=O)C(C(F)(F)F)C(F)(F)F)(C(F)(F)F)C(F)(F)F)cc2)no1,-4%,12%,?,?,-18%,6µM*
CN(C)CCCNS(=O)(=O)c1ccc(N2CCN(Cc3ccc4c(c3)OCO4)CC2)c([N+](=O)[O-])c1,nt,71µM*,-21%,nt,nt,-19%
Cc1cccc2nc(COc3ccc(-c4ccccc4)cc3)cn12,-29%,45µM*,nt,?,-6%,nt
Cc1ccc(S(=O)(=O)N(CC(=O)N/N=C/c2ccccc2C(=O)O)c2cc(Cl)cc(Cl)c2)cc1,-5%,17%,-20%,?,4%,42µM*
Cc1[nH]n(-c2ccccc2)c(=O)c1/C=N/N1C(=O)c2cccc3cccc(c23)C1=O,?,15%,-17%,22µM*,-9%,-17%
C=CCOC(=O)N[C@H](/C(C(=O)OC)=C(\C)NCc1ccccc1)c1ccc2c(c1)OCO2,-2%,-9%,-1%,-3%,-2%,nt
CCCCCCCC/C=C\C/C=C\C/C=C\CCCC(=O)O,-2%,17%,-2%,-12%,1%,nt
Cc1c(-c2ccccc2)c(=O)oc2cc(O)ccc12,nt,17%,-8%,nt,nt,-8%
COc1ccccc1N1CC(C(=O)Nc2nnc(SCC(=O)N3CCCC3)s2)CC1=O (centres undefined),nt,nt,-6%,nt,nt,?
